The source of these data is PubChem BioAssay (NCATS).

Inconclusive results are not listed. A number with no mark means an inactive call. Calls of active or inactive are those of the source. Calls come from the whole dose curve; as a rule, active = well fitted cell-killing curve with a large enough effect; inconclusive = small, poorly fitted or top-dose-only effect, or effect the other way; inactive = no such curve, though single readings can be large or run the other way.

Assay [1] can be described thus: Quantitative High-Throughput drug screen in 47 multiple myeloma cell lines against the NCATS MIPE library collection: KMS28PE_JCRB cell viability assay (AID 1918983). Note: nearly all actives have a fitted effect of over 35% in size. As to conditions: KMS28PE multiple myeloma viability, CellTiter-Glo ATP, 48 h; series mostly up to 45.8 µM. The method in brief:
(§1)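 MIPE 4.0 approved/investigational drugs; 500 cells/well; 48 h 37 °C humidified 5% CO2; CTG luminescence readout; DMSO = 100%, media = 0% viability.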

Assay [2] in a line: Quantitative High-Throughput drug screen in 47 multiple myeloma cell lines against the NCATS MIPE library collection: KMS34_JCRB cell viability assay (AID 1918985). Note: nearly all actives have a fitted effect of over 40% in size. As to conditions: KMS34 myeloma viability, CellTiter-Glo ATP luminescence, 48 h; series mostly up to 45.8 µM. A digest of the protocol: as §1
Assay [3] can be described thus: Quantitative High-Throughput drug screen in 47 multiple myeloma cell lines against the NCATS MIPE library collection: OCIMY5_PLB cell viability assay (AID 1918988). Note: nearly all actives have a fitted effect of over 65% in size. As to conditions: OCI-MY5 myeloma viability, ATP luminescence, 48 h; series mostly up to 45.8 µM. The method in brief: as §1
Assay [4] in a line: Quantitative High-Throughput drug screen in 47 multiple myeloma cell lines against the NCATS MIPE library collection: OPM1_PLB cell viability assay (AID 1918989). Note: nearly all actives have a fitted effect of over 40% in size. The settings on record: CellTiter-Glo, 48 h; series mostly up to 45.8 µM. The method in brief: as §1
A short description of assay [5]: Quantitative High-Throughput drug screen in 47 multiple myeloma cell lines against the NCATS MIPE library collection: SKMM1_PLB cell viability assay (AID 1919863). Note: nearly all actives have a fitted effect of over 35% in size. As to conditions: SKMM1 myeloma viability, CellTiter-Glo ATP, 48 h; viability: active compounds read low. A digest of the protocol: as §1
Assay [6] can be described thus: Quantitative High-Throughput drug screen in 47 multiple myeloma cell lines against the NCATS MIPE library collection: XG1_PLB cell viability assay (AID 1919866). Note: nearly all actives have a fitted effect of over 35% in size. The settings on record: CellTiter-Glo ATP, 48 h; series mostly up to 45.8 µM. The method in brief: as §1
The nature of assay [7]: Quantitative High-Throughput drug screen in 47 multiple myeloma cell lines against the NCATS MIPE library collection: VP6_DJ cell viability assay (AID 1919867). Note: nearly all actives have a fitted effect of over 40% in size. As to conditions: ATP luminescence, 48 h; series mostly up to 45.8 µM. A digest of the protocol: as §1
Assay [8] in a line: Quantitative High-Throughput drug screen in 47 multiple myeloma cell lines against the NCATS MIPE library collection: UTMC2_PLB cell viability assay (AID 1919868).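 For viability (% of DMSO control): 100% = DMSO-only wells and 0% = media-only wells without cells.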 Note: nearly all actives have a fitted effect of over 55% in size. As to conditions: CellTiter-Glo ATP luminescence, 48 h; viability (% of DMSO control): at 45.8 µM (top of the series). The method in brief: as §1
A short description of assay [9]: Quantitative High-Throughput drug screen in 47 multiple myeloma cell lines against the NCATS MIPE library collection: PE2_PLB cell viability assay (AID 1919869). Note: nearly all actives have a fitted effect of over 35% in size. The settings on record: PE2_PLB myeloma cells viability, ATP luminescence, 48 h; series mostly up to 45.8 µM. A digest of the protocol: as §1
Assay [10] is described as follows: Quantitative High-Throughput drug screen in 47 multiple myeloma cell lines against the NCATS MIPE library collection: PCM6_Riken cell viability assay (AID 1919870). Note: nearly all actives have a fitted effect of over 30% in size. As to conditions: CellTiter-Glo ATP, 48 h; series mostly up to 45.8 µM. The method in brief: as §1
A short description of assay [11]: Quantitative High-Throughput drug screen in 47 multiple myeloma cell lines against the NCATS MIPE library collection: OPM2_DSMZ cell viability assay (AID 1919872). Note: nearly all actives have a fitted effect of over 30% in size. The settings on record: OPM2 myeloma viability, CellTiter-Glo ATP luminescence, 48 h; series mostly up to 45.8 µM. A digest of the protocol:
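Approved and investigational drugs from MIPE 4.0 were added by pin tool to 500 cells per well. After 48 hours at 37C, ATP-based CellTiter-Glo luminescence indicated remaining viability.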

Assay [12] can be described thus: Quantitative High-Throughput drug screen in 47 multiple myeloma cell lines against the NCATS MIPE library collection: KMS11_JCRBsus cell viability assay (AID 1919873). Note: nearly all actives have a fitted effect of over 50% in size. As to conditions: KMS11 myeloma viability, CellTiter-Glo ATP luminescence, 48 h; series mostly up to 45.8 µM. The method in brief:
as §1

Assay [13] is described as follows: Quantitative High-Throughput drug screen in 47 multiple myeloma cell lines against the NCATS MIPE library collection: KMS28BM_JCRB cell viability assay (AID 1919874). Note: nearly all actives have a fitted effect of over 35% in size. The settings on record: CellTiter-Glo ATP, 48 h; series mostly up to 45.8 µM. A digest of the protocol: as §1
Potency is the fitted concentration of half-maximal effect.

`COC[C@H]1OC(=O)c2coc3c2[C@@]1(C)C1=C(C3=O)C2CCC(=O)[C@@]2(C)C[C@H]1OC(C)=O` (stereo partly specified): the Potency in assay [1] is 6.62 µM (active); in [2], 7.43 µM (active); in assay [3] it was 14.8 µM (active); in assay [4], 833 nM (active); in assay [5], 2.96 µM (active); in assay [6], 1.48 µM (active). Further, the Potency in [7] is 3.72 µM (active); in assay [8] it was 264 nM (active); in assay [9] it was 1.66 µM (active); in assay [10], 3.32 µM (active); in [11], 10.5 µM (active); in assay [12], 13.2 µM (active).
For `COC1(CS(=O)c2ccccc2)CCN(CCc2c[nH]c3ccc(F)cc23)CC1` (stereo unspecified), the Potency in [1] is 8.33 µM (active); in assay [13], 743 nM (active). The Potency result in assay [2], in assay [8], in [10] and in [11] was “inactive” each time. In [5], the viability is 116%.
For the compound `CCCC(C)(COC(N)=O)COC(=O)NC(C)C` (stereo unspecified), the Potency entry in assay [1], in [3], in assay [6], in assay [7], in assay [9] and in assay [10] was “inactive” in each case. Besides, the Potency result in assay [11] was “inactive”.
